# Source: PubChem BioAssay
# “And” between values parts separate entries of the source, which are not always exact repeats. Equal values may be shown once. Records with an inconclusive call do not appear. The source made the active and inactive calls.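 Rule for the calls, unless noted: active = differentiation response of at least 50%, scaled between solvent and reference control, from cells with both markers; inactive = the rest.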
# Key:
# [1] = yeast TOR pathway RPL19A-GFP modulators, primary screen, cell-based, S. cerevisiae, multiplex flow cytometry (AID 1862; in the data active = percent of DMSO control GFP below about 86%;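 note: lower values mimic rapamycin by blocking the RPL19A rise seen in DMSO cells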); conditions: S. cerevisiae RPL19A-GFP strain, flow cytometry fluorescence, 3 h; at 10 µM; stronger effect = lower value
# [2] = modulators of MEP2-GFP levels in yeast, primary screen, S. cerevisiae, multiplex flow cytometry (AID 1867;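 active = GFP response, as percent of the DMSO control, above the screen-wide mean plus 3 SD, about 139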;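 note: median GFP channel fluorescence of barcode-gated MEP2-GFP cells measured by flow cytometry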); conditions: S. cerevisiae MEP2-GFP strain, 3 h, at 10 µM, stronger effect = higher value, 100% means same as DMSO wells
# [3] = modulators of CIT2-GFP expression in yeast, primary screen, S. cerevisiae, GFP fusion, multiplex flow cytometry (AID 1870;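 active = percent response above a set limit, the screen-wide mean plus 3 SD, cut at about 130% in these data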;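 note: barcoded CIT2-GFP strain pooled with four other GFP strains with rapamycin as positive control; median GFP fluorescence per well over plate mean of DMSO wells so 100% = DMSO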); conditions: 3 h, at 10 µM, stronger effect = higher value
# [4] = modulators of LAP4-GFP expression in yeast, primary screen, S. cerevisiae, multiplex flow cytometry (AID 1873;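 active = GFP signal, as percent of the solvent control, above the screen mean plus 3 SD, about 149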); conditions: 3 h, at 10 µM, stronger effect = higher value
# [5] = modulators of AGP1-GFP expression in yeast TOR pathway, primary screen, cell-based, multiplex flow cytometry, S. cerevisiae (AID 1887;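 active = GFP signal above the screen-wide mean plus 3 SD, that is over about 124.5% of the solvent control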;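 note: AGP1-GFP fusion strain of S. cerevisiae within a five-strain barcoded multiplex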); conditions: 3 h, at 10 µM, stronger effect = higher value
# [6] = inhibitors of CD8+ T cell-vesicle binding, pilot screen, LFA-1/ICAM-1 modulator project, MLPCN validation set, flow cytometry (AID 2523;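 active = response below a set limit, under 55% cells CD8-positive and vesicle-bound, and CD8 cells' 90th-percentile brightness under 279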;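 for vesicle binding response: mean PE anti-B7-1 fluorescence of CD8+ cells relative to row control; 100% = QL9-loaded vesicles with DMSO vehicle in the same plate row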); conditions: 2C mouse CD8+ T cells, at 7 µM, stronger effect = lower value; double positive events: measured here: CD8+/vesicle+ event percentage
# [7] = target: Integrin beta-1 (Homo sapiens) + Integrin alpha-4 (Homo sapiens) (UniProt P13612+P05556); assay: inhibition of HUTS-21 binding to VLA-4, pilot screen, VLA-4 allosteric modulator project, U937 cells, HUTS-21 mAb, flow cytometry, validation set (AID 2674;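 active = inhibition above 50%, about 3 SD of the validation set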;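 note: antibody binding induced by the VLA-4 ligand LDV present at three times its Kd; 0% = LDV ligand with antibody and no compound and 100% = antibody without LDV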); conditions: HUTS-21 LIBS mAb binding, at 6.7 µM, stronger effect = higher value, binding induced by LDV ligand
# Sequence of Integrin beta-1 (Homo sapiens) + Integrin alpha-4 (Homo sapiens) (P05556 whole entry, looked up): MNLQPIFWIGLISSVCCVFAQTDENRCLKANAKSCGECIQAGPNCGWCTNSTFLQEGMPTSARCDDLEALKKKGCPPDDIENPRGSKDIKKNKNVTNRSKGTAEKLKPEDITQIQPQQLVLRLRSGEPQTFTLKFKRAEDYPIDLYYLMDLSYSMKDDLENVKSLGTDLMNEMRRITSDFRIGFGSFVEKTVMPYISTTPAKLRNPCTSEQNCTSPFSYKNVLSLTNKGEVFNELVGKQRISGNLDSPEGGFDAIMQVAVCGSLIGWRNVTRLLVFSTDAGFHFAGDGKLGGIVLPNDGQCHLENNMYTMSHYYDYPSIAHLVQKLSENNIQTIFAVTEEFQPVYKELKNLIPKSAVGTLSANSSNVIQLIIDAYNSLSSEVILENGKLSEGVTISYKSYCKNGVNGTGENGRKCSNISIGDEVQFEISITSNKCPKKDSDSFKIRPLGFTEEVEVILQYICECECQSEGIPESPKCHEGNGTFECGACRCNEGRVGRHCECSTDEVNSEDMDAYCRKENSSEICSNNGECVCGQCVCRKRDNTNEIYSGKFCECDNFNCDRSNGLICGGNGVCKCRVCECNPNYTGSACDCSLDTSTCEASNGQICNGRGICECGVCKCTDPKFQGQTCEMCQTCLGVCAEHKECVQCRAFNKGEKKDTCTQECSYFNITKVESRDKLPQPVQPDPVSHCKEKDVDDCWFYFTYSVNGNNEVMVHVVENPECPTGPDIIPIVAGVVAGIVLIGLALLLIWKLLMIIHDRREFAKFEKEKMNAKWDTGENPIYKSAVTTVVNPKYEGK
# Sequence of Integrin beta-1 (Homo sapiens) + Integrin alpha-4 (Homo sapiens) (P13612 whole entry, looked up): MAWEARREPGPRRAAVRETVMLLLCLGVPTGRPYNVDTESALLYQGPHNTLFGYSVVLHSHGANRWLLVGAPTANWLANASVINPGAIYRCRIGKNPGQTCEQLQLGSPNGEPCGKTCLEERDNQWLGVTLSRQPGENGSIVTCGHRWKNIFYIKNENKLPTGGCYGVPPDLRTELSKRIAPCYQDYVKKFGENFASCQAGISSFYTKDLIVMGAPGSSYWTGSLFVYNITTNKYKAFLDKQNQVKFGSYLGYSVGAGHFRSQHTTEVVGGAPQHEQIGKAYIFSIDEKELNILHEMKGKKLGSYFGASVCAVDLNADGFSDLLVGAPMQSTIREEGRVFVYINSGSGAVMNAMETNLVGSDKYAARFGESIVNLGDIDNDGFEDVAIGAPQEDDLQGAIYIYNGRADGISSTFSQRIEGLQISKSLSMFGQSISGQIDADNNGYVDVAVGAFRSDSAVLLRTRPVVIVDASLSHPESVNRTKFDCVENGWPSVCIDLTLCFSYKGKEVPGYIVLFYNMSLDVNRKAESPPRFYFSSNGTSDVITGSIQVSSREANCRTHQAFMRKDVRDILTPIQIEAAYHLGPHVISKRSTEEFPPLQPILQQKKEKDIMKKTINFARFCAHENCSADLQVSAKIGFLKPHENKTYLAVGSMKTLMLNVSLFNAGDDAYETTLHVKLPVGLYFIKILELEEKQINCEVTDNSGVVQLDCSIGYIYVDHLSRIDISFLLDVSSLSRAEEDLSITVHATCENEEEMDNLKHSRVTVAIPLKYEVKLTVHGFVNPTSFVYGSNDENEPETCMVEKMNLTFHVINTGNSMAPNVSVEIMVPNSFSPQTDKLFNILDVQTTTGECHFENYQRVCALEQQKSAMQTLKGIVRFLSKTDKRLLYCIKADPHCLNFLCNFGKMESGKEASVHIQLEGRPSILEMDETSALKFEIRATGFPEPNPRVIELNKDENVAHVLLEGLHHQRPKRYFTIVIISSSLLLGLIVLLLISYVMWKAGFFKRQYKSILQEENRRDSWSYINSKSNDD
# [8] = superoxide lowering in aged yeast cells, pilot screen, validation compound set (AID 2706;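 active = superoxide response below 65% of plate, a cut near 3 SD across the whole screen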;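 note: yeast exposed to compound for one week at 30 degrees C before staining; 100% = mean of all compound wells on the same plate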); conditions: S. cerevisiae aging, superoxide DHE fluorescence; at 10 µM; stronger effect = lower value
# [9] = target: Beta-adrenergic receptor kinase 1 (Homo sapiens) (UniProt P25098); assay: GRK2 binders displacing RNA aptamer, biochemical, validation, human GRK2, bead flow cytometry (AID 488806;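 active = aptamer binding inhibition above 30%, about 3 SD of noise from non-fluorescent compounds; inactive = inhibition at or below 30%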); conditions: bead-bound GRK2, FAM-aptamer displacement, at 10 µM, stronger effect = higher value
# Sequence of Beta-adrenergic receptor kinase 1 (Homo sapiens) (P25098 whole entry, looked up): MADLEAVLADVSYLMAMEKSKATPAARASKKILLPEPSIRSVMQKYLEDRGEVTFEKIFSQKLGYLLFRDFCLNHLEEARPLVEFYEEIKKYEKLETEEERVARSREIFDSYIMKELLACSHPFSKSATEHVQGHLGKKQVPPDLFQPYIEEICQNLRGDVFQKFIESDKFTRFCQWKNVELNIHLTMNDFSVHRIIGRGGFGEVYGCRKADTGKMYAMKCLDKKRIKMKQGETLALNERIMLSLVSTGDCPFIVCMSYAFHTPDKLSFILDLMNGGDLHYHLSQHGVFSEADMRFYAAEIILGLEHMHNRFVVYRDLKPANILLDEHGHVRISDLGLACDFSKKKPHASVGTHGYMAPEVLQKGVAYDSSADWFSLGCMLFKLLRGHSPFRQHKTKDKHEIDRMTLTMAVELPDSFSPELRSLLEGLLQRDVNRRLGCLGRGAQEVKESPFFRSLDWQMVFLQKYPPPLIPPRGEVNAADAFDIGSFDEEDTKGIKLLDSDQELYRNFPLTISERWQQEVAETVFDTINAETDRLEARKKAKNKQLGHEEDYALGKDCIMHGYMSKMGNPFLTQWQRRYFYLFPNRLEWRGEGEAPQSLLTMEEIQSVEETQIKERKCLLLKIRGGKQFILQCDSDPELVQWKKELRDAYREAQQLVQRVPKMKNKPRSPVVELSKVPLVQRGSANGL
# [10] = target: Beta-2 adrenergic receptor (Homo sapiens) (UniProt P07550); assay: beta2AR agonists driving receptor internalization, pilot screen, cell-based, FAP fluorogen, flow cytometry, validation set (AID 504459;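 active = percent response above 42, roughly 3 SD of non-fluorescent test compounds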;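 note: agonist-driven loss of surface beta2AR via internalization measured by FAP dye flow cytometry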); conditions: Am2.2-beta2AR cells, FAP surface receptor flow cytometry; at 10 µM; stronger effect = higher value
# Sequence of Beta-2 adrenergic receptor (Homo sapiens) (P07550 whole entry, looked up): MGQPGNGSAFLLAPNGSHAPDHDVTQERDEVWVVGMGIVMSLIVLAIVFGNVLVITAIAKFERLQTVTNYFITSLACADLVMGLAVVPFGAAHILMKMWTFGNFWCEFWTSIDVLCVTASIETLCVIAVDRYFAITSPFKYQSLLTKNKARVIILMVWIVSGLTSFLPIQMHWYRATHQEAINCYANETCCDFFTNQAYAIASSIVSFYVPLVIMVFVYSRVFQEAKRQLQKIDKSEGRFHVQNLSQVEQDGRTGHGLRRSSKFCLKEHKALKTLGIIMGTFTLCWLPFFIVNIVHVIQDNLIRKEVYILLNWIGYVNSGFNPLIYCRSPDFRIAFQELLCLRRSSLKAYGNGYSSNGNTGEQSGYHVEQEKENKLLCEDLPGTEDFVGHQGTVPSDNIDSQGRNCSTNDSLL
# [11] = target: AP-2 complex subunit beta (Homo sapiens) (UniProt P63010); assay: inhibitors of arrestin peptide binding to AP2, pilot screen, biochemical, validation set, GST-AP2 beads, flow cytometry (AID 504541;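 active = inhibition above 54%, about 3 SD of non-fluorescent compounds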;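 note: AP2 carries R879A mutation and is captured from E. coli lysate; bead-bound FITC arrestin peptide fluorescence measuring arrestin peptide binding to AP2; 0% = DMSO wells and 100% = excess unlabeled arrestin peptide control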); conditions: FITC arrestin peptide, at 10 µM, stronger effect = higher value, AP2 beta2 appendage fragment, R879A mutant
# Sequence of AP-2 complex subunit beta (Homo sapiens) (P63010 whole entry, looked up, the tested form may be a part, one chain of several): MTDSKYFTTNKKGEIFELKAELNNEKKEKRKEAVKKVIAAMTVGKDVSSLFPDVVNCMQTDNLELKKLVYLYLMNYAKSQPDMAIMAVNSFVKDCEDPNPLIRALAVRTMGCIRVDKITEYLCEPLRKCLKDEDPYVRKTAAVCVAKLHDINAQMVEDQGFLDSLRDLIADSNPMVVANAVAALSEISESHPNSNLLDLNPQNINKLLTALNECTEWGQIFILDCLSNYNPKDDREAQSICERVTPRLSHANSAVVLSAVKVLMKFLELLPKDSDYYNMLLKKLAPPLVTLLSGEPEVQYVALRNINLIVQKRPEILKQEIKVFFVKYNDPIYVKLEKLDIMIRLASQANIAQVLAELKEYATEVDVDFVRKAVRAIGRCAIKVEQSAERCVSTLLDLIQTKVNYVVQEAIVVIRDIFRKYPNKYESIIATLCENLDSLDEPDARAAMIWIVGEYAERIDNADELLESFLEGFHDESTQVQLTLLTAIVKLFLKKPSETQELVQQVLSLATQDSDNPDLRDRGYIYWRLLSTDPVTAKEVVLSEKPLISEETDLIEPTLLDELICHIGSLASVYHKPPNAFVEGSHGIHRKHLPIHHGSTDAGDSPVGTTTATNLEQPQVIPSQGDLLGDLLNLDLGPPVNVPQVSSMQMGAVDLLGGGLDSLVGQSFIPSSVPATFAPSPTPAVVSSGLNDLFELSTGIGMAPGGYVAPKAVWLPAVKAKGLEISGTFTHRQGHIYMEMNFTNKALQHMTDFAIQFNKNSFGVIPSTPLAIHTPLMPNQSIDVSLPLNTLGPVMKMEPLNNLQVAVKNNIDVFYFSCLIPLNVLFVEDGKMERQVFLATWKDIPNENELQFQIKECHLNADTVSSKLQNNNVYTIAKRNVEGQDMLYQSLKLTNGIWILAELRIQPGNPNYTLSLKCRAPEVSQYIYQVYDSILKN
# [12] = yeast V-ATPase proton transport modulators, S. cerevisiae, pHLuorin, HTS validation (AID 504600; in the data active = response above about 15%;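 note: plate controls were DMSO for no effect and reference compound for full effect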); conditions: S. cerevisiae pHLuorin cytosolic pH, at 10 µM, stronger effect = higher value
# [13] = system: anti-desmoglein-3 scFv antibody binding to human DSG3; assay: inhibitors of anti-DSG3 scFv binding to DSG3, pilot screen, biochemical, validation compound set, bead-based, flow cytometry (AID 588368;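 active = binding below the plate cutoff, the plate median minus 3 SD, with a reading above zero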;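 note: signal is the median channel fluorescence of bead-bound GFP antibody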); conditions: Protein G beads, DSG3-Fc, scFv-GFP binding, at 10 µM, stronger effect = lower value
# [14] = inhibitors of fungal efflux pumps CDR1, CDR2, MDR1, pilot screen, validation compound set, multiplex, phenotypic (AID 588506;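 active = efflux inhibition above 0.42, the validation set average plus 4 SD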;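 note: Nile Red retained in cells so higher fluorescence means more efflux inhibition; 0 = negative control wells and 1 = enniatin B 25 µM full block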); conditions: S. cerevisiae pump-expressing triplex, Nile Red efflux flow cytometry; at 10 µM; stronger effect = higher value; the pumps come from Candida albicans
# [15] = target: ATP-binding cassette sub-family B member 6 (Homo sapiens) (UniProt Q9NP58); assay: ABCB6 transporter inhibitors, pilot screen, K562-ABCB6 cells, flow cytometry, validation set (AID 588550;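 active = inhibition above the screen-wide mean plus 3 SD, about 51%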;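 note: 0% = DMSO wells and 100% = benzethonium chloride 70 µM positive control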); conditions: K562-ABCB6 porphyrin accumulation, 1 h, at 10 µM, stronger effect = higher value
# Sequence of ATP-binding cassette sub-family B member 6 (Homo sapiens) (Q9NP58 whole entry, looked up): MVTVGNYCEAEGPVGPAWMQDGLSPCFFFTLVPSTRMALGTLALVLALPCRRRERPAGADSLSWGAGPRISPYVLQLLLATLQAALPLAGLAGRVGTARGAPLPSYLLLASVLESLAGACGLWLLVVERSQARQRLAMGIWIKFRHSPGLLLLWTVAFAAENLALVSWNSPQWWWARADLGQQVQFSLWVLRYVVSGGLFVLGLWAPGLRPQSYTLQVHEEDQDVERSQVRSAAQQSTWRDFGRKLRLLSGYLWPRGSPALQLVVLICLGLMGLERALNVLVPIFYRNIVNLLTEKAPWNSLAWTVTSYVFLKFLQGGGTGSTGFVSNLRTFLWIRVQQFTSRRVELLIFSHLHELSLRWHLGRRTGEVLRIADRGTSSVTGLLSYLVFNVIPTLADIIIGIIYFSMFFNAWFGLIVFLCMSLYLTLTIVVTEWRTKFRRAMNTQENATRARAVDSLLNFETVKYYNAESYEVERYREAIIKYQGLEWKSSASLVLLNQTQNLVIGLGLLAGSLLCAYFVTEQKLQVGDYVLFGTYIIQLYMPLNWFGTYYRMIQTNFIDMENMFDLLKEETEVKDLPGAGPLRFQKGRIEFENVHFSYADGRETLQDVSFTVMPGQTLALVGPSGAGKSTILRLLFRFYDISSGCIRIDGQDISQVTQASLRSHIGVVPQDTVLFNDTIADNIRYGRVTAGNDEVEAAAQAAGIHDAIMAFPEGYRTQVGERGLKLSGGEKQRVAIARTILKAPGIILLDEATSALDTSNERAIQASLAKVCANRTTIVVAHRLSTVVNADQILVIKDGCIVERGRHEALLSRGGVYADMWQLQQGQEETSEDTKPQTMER
# [16] = promoters of myeloid differentiation in arrested cells, primary screen, cell-based, GFP/MAC1 double positive, flow cytometry, validation set (AID 588685); conditions: ER-HoxA9 marrow cells, stronger effect = higher value, normalized: vehicle 0, fulvestrant 100;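 note: compound exposure lasts four days before antibody staining and flow analysis; 0% = DMSO wells and 100% = 5 µM fulvestrant positive control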
Structure (SMILES),percent of DMSO control GFP [1],GFP response vs DMSO [2],percent response of DMSO control [3],GFP response vs DMSO [4],"GFP response, % of DMSO [5]",double positive events [6],vesicle binding response [6],inhibition [7],superoxide response (% of plate) [8],aptamer binding inhibition [9],response [10],inhibition [11],response [12],binding (% of control) [13],efflux inhibition (fraction of control) [14],inhibition [15],differentiation response [16]
COc1cc2c(cc1OC)CN(C(=O)c1ccc(S(=O)(=O)N(C)c3ccccc3)cc1)CC2,95.9% (inactive),101% (inactive),99.6% (inactive),115% (inactive),111% (inactive),73.5%,605% (inactive),5.69% (inactive),57.5% (active),1% (inactive),-14.1% (inactive),-6.13% (inactive),1.25% (inactive),96.2% (inactive),0 (inactive),5% (inactive),1.91% (inactive)
CCc1cc(=O)oc2cc(OCc3nn[nH]n3)ccc12,102% (inactive),100% (inactive),96.6% (inactive),96% (inactive),100% (inactive),65.5%,174% (inactive),-10.8% (inactive),106% (inactive),5% (inactive),-3.63% (inactive),9.23% (inactive),-0.49% (inactive),103% (inactive),0.02 (inactive),14% (inactive),0.24% (inactive)
O=c1[nH]cnc2[nH]ncc12,103% (inactive),103% (inactive),96.5% (inactive),90.4% (inactive),95% (inactive),55.6%,154% (inactive),15% (inactive),98% (inactive),0% (inactive),-2.08% (inactive),2.53% (inactive),-1.12% (inactive),103% (inactive),0.005 (inactive),-64% (inactive),7.13% (inactive)
Nc1ccn([C@@H]2O[C@H](CO)[C@@H](O)[C@@H]2O)c(=O)n1,101% (inactive),106% (inactive),109% (inactive),114% (inactive),111% (inactive),64.5%,201% (inactive),8.29% (inactive),108% (inactive),0% (inactive),-9.36% (inactive),10.5% (inactive),-2.75% (inactive),99.4% (inactive),-0.08 (inactive),-10% (inactive),-11.9% (inactive)
CC1CCc2cc(F)cc3c(=O)c(C(=O)O)cn1c23 (stereo not drawn),99% (inactive),111% (inactive),95.4% (inactive),101% (inactive),96.5% (inactive),62.3%,204% (inactive),-37.8% (inactive),101% (inactive),0% (inactive),-2.58% (inactive),10.9% (inactive),-2.27% (inactive),94% (inactive),-0.04 (inactive),-15% (inactive),-6.6% (inactive)
COc1ccccc1OS(=O)(=O)c1ccc(NC(C)=O)cc1,87.1% (inactive),123% (inactive),101% (inactive),82.5% (inactive),103% (inactive),57.8%,65.7% (inactive),10.3% (inactive),97% (inactive),2% (inactive),-16.4% (inactive),-11.8% (inactive),-0.65% (inactive),101% (inactive),-0.35 (inactive),4% (inactive),-4.09% (inactive)
Nc1ccc(C(=O)O)c(O)c1,102% (inactive),106% (inactive) and 107% (inactive),99.7% (inactive) and 96.7% (inactive),100% (inactive) and 111% (inactive),104% (inactive) and 106% (inactive),61.7% and 60.8%,199% (inactive) and 232% (inactive),-2.43% (inactive) and 6.4% (inactive),95.4% (inactive) and 103% (inactive),5% (inactive) and 4% (inactive),-5.54% (inactive) and 8.67% (inactive),-7.61% (inactive) and 3.32% (inactive),-2.48% (inactive) and -0.83% (inactive),103% (inactive) and 100% (inactive),0.28 (inactive) and -0.03 (inactive),3% (inactive) and 8% (inactive),-7.5% (inactive) and -31.2% (inactive)
NC(=O)[C@@H]1[C@@H]2C(=O)N(c3ccc(F)cc3)C(=O)[C@@H]2[C@H]2C=Cc3ccccc3N21,104% (inactive),105% (inactive),112% (inactive),100% (inactive),102% (inactive),63%,126% (inactive),-80.5% (inactive),103% (inactive),6% (inactive),4.67% (inactive),-25.9% (inactive),-0.45% (inactive),104% (inactive),-0.12 (inactive),-37% (inactive),3.45% (inactive)
COc1cccc2c(=O)c3ccccc3oc12,93.9% (inactive),117% (inactive),111% (inactive),74.3% (inactive),88% (inactive),61.1%,134% (inactive),-9.06% (inactive),109% (inactive),2% (inactive),-12.3% (inactive),-2.99% (inactive),0.55% (inactive),96% (inactive),0.27 (inactive),15% (inactive),-3.28% (inactive)
COc1ccc(C(=O)Oc2ccc3c(C)cc(=O)oc3c2C(C)=O)cc1,104% (inactive),103% (inactive),108% (inactive),105% (inactive),106% (inactive),61.4%,123% (inactive),-5.11% (inactive),103% (inactive),-1% (inactive),2.26% (inactive),5.55% (inactive),-3.4% (inactive),107% (inactive),0.12 (inactive),14% (inactive),-19.2% (inactive)
C=CCOc1ccc(C(=O)CC)cc1OC,102% (inactive),105% (inactive),104% (inactive),106% (inactive),98.6% (inactive),60%,174% (inactive),8.29% (inactive),103% (inactive),1% (inactive),2.91% (inactive),-8.48% (inactive),9.51% (inactive),106% (inactive),0.03 (inactive),-4% (inactive),-6.03% (inactive)
COc1ccc(NC(=S)N2CCN(CCN3C(=O)c4cccc5cccc(c45)C3=O)CC2)cc1,101% (inactive),129% (inactive),104% (inactive),90.2% (inactive),91.9% (inactive),59.1%,31.6% (inactive),-6.15% (inactive),86.5% (inactive),0% (inactive),-4.94% (inactive),24.4% (inactive),-0.62% (inactive),105% (inactive),0.34 (inactive),9% (inactive),18% (inactive)
COc1ccccc1N1C(=O)C2CC(C)=C(C)CC2C1=O (stereo not drawn),103% (inactive),102% (inactive),99.3% (inactive),85.2% (inactive),104% (inactive),63%,164% (inactive),19.7% (inactive),109% (inactive),11% (inactive),4.23% (inactive),-31.7% (inactive),2.17% (inactive),99% (inactive),-0.06 (inactive),4% (inactive),-3.4% (inactive)
Cc1ccc2c(c1)c(C)cc(=O)n2CCC(=O)O,101% (inactive),102% (inactive),98.6% (inactive),116% (inactive),102% (inactive),61.6%,210% (inactive),13.2% (inactive),97.2% (inactive),17% (inactive),4.73% (inactive),11.3% (inactive),1.4% (inactive),101% (inactive),-0.24 (inactive),3% (inactive),-20% (inactive)
CC(C)COC(=O)C1C(=O)CC(C)(O)C(C(=O)OCC(C)C)C1c1cccnc1 (stereo not drawn),90.4% (inactive),118% (inactive),102% (inactive),74.3% (inactive),88.4% (inactive),59.8%,203% (inactive),8.4% (inactive),113% (inactive),2% (inactive),-11.2% (inactive),2.38% (inactive),2.35% (inactive),102% (inactive),-0.06 (inactive),18% (inactive),-3.28% (inactive)
CC(C)OC(=O)c1ccc(NC(=O)c2cncc(Br)c2)cc1,103% (inactive),104% (inactive),98.6% (inactive),103% (inactive),88.5% (inactive),56.1%,143% (inactive),16.3% (inactive),114% (inactive),-1% (inactive),0.79% (inactive),-2.11% (inactive),4.94% (inactive),99% (inactive),0.04 (inactive),-3% (inactive),-7.5% (inactive)
O=C(NC(Nc1ccccn1)C(Cl)(Cl)Cl)c1ccccc1 (stereo not drawn),100% (inactive),102% (inactive),103% (inactive),103% (inactive),102% (inactive),58.7%,157% (inactive),-13.2% (inactive),91.6% (inactive),-1% (inactive),1.87% (inactive),-6.1% (inactive),-1.51% (inactive),99.8% (inactive),0.25 (inactive),-8% (inactive),-10.4% (inactive)
COc1ccc(C(=O)Nc2ccccc2C(=O)NC(Cc2c[nH]c3ccccc23)C(=O)O)cc1 (stereo not drawn),101% (inactive),107% (inactive),95.4% (inactive),92.7% (inactive),95.4% (inactive),64.5%,174% (inactive),-28.5% (inactive),107% (inactive),3% (inactive),10.6% (inactive),51.3% (inactive),-3% (inactive),99.8% (inactive),0.33 (inactive),-16% (inactive),22.7% (inactive)
CC(C)CCC1(CCNC(C)c2cccs2)CCOC(C)(C)C1 (stereo not drawn),102% (inactive),108% (inactive),97.8% (inactive),93.3% (inactive),101% (inactive),58.8%,1220% (inactive),-6.68% (inactive),96.5% (inactive),0% (inactive),8.29% (inactive),1.09% (inactive),-1.06% (inactive),98.5% (inactive),-0.17 (inactive),2% (inactive),1.22% (inactive)
